We go through 2 sequences from article PMC7862700, “An all-to-all approach to the identification of sequence-specific readers for epigenetic DNA modifications on cytosine”.

Holding throughout (assay): DAPPL (digital affinity profiling via proximity ligation, sequencing); 10 mM Tris-HCl pH 7.5, 50 mM NaCl, 1 mM DTT, 4% glycerol, room temperature, 30 min; GST-TFs on glutathione beads, 16-mer random dsDNA library, 0.1% formaldehyde crosslink after washing; high values mean tight binding
One experiment addresses T1, FLI1 (Homo sapiens, UniProt Q01543 1-452).
T1 sequence: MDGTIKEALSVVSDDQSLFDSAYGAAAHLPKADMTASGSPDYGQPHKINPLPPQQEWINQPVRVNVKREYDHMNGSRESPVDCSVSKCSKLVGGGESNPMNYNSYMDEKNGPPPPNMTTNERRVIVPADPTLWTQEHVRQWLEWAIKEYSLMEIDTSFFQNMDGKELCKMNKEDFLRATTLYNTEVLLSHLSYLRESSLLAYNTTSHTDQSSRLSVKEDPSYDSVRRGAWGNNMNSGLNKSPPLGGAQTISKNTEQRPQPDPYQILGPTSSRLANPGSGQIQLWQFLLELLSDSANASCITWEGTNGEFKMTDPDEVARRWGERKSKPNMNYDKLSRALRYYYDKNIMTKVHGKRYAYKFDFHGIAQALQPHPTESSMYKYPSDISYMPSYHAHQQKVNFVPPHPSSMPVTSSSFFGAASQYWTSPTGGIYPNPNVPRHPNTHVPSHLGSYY
To be noted: protein: recombinant; tags: N-terminal GST; dsDNA, one strand shown. In outline: (§1)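 Beads coated with glutathione captured GST-fused human transcription factors that had been expressed in yeast, and the factors were then given DNA barcodes and pooled with a tag-only sample. The pools were incubated with 200 nmole of a random double-stranded 16-mer DNA library in Tris/NaCl/DTT/glycerol buffer for 30 min at room temperature, washed, crosslinked with 0.1% formaldehyde and proximity-ligated with BsaI/T4 ligase at 37 °C for 1 h. PCR amplification and Illumina NextSeq500 sequencing came last. Binding signal is each hexamer's read frequency for a factor divided by its frequency for the tag-only sample.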

The target in another experiment is T2, ELK1 (Homo sapiens, UniProt P19419 1-428).
T2 sequence: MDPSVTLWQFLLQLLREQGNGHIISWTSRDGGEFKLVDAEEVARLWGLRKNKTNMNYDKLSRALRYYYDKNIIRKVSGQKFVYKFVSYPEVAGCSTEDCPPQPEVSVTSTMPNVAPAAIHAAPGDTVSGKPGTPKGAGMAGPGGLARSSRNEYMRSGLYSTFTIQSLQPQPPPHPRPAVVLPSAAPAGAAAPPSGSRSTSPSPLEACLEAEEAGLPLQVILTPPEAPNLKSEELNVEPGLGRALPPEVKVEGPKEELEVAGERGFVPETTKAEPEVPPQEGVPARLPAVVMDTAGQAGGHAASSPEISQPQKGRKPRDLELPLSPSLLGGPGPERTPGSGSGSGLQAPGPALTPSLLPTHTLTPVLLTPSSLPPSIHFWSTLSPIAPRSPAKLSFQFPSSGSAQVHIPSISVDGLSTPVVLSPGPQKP
To be noted: protein: recombinant; tags: N-terminal GST; dsDNA, one strand shown. The procedure, abridged: as §1

The target in the next experiment is ELF1 (Homo sapiens, UniProt P32519 1-619). The settings on record: protein: recombinant; tags: N-terminal GST; dsDNA, one strand shown. In outline: as §1
ELF1, sequence (P32519 whole entry): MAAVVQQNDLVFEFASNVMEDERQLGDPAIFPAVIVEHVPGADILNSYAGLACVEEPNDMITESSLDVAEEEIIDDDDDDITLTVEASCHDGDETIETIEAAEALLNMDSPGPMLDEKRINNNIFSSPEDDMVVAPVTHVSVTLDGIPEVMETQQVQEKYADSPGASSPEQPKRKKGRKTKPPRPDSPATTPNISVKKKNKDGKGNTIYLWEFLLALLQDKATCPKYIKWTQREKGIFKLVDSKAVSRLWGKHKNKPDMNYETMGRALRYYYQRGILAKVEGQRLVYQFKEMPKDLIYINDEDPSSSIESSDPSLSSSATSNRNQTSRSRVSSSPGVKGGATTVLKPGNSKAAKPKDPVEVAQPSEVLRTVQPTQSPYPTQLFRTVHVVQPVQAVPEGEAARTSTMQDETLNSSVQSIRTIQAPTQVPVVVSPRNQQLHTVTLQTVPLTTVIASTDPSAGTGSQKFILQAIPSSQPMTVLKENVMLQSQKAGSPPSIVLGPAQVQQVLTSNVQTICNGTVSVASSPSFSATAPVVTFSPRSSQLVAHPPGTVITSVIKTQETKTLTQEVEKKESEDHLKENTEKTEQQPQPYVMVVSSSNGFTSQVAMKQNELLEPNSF
A further experiment deals with T3, EHF (Homo sapiens, UniProt Q9NZC4 1-300).
T3 sequence: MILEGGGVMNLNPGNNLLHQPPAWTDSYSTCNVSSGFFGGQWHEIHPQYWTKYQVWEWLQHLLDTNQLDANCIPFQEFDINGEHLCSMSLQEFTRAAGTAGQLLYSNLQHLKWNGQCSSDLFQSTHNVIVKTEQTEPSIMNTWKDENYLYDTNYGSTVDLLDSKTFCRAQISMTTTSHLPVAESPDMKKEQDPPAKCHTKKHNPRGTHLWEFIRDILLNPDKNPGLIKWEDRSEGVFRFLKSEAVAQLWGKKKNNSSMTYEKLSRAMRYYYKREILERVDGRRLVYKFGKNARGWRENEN
To be noted: protein: recombinant; tags: N-terminal GST; dsDNA, one strand shown. The procedure, abridged: as §1

Another experiment deals with SPIB (Homo sapiens, UniProt Q01892 1-262). To be noted: protein: recombinant; tags: N-terminal GST; dsDNA, one strand shown. The procedure, abridged: as §1
SPIB, sequence (Q01892 whole entry): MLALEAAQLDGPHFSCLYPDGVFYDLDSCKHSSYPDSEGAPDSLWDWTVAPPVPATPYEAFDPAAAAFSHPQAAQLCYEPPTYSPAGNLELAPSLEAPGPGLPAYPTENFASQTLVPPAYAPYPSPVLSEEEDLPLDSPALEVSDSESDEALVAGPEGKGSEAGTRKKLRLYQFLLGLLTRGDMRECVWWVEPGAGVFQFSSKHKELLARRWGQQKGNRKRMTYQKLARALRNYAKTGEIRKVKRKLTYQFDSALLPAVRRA
For another experiment, the target named is T4, ELK3 (Homo sapiens, UniProt P41970 1-407).
T4 sequence: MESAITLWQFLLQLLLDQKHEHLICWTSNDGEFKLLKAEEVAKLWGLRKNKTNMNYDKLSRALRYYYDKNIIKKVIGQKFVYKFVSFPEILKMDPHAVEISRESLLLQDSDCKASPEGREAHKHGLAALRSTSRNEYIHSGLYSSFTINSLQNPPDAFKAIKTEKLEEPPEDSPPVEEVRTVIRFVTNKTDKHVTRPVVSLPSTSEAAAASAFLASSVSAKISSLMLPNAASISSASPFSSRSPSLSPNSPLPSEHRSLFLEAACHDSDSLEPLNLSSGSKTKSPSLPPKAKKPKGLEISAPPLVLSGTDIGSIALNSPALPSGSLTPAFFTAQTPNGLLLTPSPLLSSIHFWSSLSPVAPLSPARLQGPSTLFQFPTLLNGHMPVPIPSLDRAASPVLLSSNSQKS
To be noted: protein: recombinant; tags: N-terminal GST; dsDNA, one strand shown. In outline:
as §1

The target of another experiment is ETV5 (Homo sapiens, UniProt P41161 1-510). The settings on record: protein: recombinant; tags: N-terminal GST; dsDNA, one strand shown. In outline: as §1
ETV5, sequence (P41161 whole entry): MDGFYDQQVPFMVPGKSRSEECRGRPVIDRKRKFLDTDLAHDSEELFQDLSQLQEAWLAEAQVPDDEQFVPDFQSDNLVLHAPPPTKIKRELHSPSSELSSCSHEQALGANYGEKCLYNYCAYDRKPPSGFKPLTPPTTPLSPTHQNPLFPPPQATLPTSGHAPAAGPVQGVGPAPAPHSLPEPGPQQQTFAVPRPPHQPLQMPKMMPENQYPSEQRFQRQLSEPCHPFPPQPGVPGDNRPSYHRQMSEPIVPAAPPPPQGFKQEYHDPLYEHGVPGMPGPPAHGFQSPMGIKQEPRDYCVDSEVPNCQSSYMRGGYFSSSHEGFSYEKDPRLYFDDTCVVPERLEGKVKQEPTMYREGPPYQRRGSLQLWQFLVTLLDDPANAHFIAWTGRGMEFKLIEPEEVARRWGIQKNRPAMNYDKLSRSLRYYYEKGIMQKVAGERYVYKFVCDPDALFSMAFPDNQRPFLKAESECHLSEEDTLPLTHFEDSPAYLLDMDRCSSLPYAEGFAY
For the next experiment, the target named is HSF1 (Homo sapiens, UniProt Q00613 1-529). To be noted: protein: recombinant; tags: N-terminal GST; chain copies: 3; dsDNA, one strand shown. The procedure, abridged: as §1
HSF1, sequence (Q00613 whole entry): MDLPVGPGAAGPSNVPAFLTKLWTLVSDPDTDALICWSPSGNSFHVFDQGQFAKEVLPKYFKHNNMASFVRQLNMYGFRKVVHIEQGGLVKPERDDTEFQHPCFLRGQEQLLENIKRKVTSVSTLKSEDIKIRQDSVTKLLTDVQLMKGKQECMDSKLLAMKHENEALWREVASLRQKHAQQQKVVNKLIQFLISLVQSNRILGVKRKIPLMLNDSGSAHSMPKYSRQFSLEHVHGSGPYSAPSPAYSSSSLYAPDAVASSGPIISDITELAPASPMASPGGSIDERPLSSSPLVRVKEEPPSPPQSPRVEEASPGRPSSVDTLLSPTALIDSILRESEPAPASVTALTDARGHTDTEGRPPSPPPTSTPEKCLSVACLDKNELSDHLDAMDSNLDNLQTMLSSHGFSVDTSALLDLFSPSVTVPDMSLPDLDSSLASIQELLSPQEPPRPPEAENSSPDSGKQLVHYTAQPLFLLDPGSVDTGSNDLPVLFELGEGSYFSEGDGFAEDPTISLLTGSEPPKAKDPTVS
The target of another experiment is T5, SPIC (Homo sapiens, UniProt Q8N5J4 1-248).
T5 sequence: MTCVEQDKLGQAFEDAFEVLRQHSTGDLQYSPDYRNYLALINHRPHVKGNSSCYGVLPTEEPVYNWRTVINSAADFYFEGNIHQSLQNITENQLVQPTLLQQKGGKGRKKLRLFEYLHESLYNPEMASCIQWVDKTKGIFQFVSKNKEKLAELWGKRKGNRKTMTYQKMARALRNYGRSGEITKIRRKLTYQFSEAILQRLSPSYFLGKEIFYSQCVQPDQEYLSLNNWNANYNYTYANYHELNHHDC
To be noted: protein: recombinant; tags: N-terminal GST; dsDNA, one strand shown. In outline:
as §1

For another experiment, the target named is ELF4 (Homo sapiens, UniProt Q99607 1-663). The settings on record: protein: recombinant; tags: N-terminal GST; dsDNA, one strand shown. In outline:
as §1

The next experiment concerns the target T6, ELK4 (Homo sapiens, UniProt P28324-2 1-405).
T6 sequence: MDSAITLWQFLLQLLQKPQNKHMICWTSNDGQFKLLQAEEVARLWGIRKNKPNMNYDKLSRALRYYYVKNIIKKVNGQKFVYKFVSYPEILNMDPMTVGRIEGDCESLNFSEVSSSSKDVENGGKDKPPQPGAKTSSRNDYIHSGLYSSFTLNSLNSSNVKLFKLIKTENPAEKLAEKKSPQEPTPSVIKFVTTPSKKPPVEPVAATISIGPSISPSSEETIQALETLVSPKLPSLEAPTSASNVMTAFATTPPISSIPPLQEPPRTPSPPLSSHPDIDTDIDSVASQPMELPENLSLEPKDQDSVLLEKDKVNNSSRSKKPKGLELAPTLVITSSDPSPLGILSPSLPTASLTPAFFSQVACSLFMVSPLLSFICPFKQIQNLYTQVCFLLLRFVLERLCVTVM
To be noted: protein: recombinant; tags: N-terminal GST; dsDNA, one strand shown. The procedure, abridged:
as §1

The target in another experiment is T7, ELF3 (Homo sapiens, UniProt P78545 1-371).
T7 sequence: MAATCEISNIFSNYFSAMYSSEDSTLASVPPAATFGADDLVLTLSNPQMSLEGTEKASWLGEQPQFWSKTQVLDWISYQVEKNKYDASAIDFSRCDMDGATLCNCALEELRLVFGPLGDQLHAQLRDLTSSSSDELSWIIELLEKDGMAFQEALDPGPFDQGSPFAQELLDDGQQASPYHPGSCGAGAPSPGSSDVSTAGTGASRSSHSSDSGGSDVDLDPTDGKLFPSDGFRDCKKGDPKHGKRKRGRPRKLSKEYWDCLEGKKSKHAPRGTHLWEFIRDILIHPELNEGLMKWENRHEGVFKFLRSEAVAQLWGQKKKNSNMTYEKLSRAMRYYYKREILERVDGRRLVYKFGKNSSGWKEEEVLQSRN
The settings on record: protein: recombinant; tags: N-terminal GST; dsDNA, one strand shown. In outline:
as §1

The target of a further experiment is CRX (Homo sapiens, UniProt O43186 1-299). The settings on record: protein: recombinant; tags: N-terminal GST; dsDNA, one strand shown. In outline: as §1
CRX, sequence (O43186 whole entry): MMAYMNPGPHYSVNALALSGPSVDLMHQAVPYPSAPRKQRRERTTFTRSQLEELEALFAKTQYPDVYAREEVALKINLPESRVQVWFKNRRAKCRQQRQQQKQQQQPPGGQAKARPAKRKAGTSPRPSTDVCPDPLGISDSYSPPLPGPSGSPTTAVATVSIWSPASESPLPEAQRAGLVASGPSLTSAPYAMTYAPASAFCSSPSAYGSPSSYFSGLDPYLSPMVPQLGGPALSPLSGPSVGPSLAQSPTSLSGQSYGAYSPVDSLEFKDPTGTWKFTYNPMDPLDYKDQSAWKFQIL
The next experiment addresses ETV1 (Homo sapiens, UniProt P50549 1-477). To be noted: protein: recombinant; tags: N-terminal GST; dsDNA, one strand shown. The procedure, abridged: as §1
A further experiment addresses T8, GABPA (Homo sapiens, UniProt Q06546 1-454).
T8 sequence: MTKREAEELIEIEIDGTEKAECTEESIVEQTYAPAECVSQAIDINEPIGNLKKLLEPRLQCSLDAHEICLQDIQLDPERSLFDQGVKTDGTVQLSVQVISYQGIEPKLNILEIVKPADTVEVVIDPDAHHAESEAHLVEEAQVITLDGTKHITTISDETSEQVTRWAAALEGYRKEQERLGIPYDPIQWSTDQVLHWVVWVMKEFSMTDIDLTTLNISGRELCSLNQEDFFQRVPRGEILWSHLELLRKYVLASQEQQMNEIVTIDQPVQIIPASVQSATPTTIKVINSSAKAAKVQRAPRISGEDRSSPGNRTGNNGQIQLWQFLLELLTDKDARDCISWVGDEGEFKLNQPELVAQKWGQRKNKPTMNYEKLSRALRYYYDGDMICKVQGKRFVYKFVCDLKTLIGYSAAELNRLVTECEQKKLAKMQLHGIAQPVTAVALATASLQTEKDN
The settings on record: protein: recombinant; tags: N-terminal GST; dsDNA, one strand shown. The procedure, abridged: as §1

Another experiment deals with T9, ERG (Homo sapiens, UniProt P11308 1-479).
T9 sequence: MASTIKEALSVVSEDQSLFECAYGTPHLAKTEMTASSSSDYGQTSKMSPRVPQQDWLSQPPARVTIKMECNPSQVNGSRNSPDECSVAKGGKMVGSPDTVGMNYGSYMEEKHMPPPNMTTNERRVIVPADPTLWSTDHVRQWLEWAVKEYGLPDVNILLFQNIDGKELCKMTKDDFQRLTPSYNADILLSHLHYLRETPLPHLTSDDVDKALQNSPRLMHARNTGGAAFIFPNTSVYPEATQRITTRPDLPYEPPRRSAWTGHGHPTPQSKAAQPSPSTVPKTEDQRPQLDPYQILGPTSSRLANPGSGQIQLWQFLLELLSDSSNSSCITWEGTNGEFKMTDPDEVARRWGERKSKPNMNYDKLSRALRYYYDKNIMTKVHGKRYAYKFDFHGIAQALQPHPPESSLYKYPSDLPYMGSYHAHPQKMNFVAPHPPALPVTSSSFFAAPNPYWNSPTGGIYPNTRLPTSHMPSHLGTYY
To be noted: protein: recombinant; tags: N-terminal GST; dsDNA, one strand shown. In outline:
as §1

The target in a further experiment is SPI1 (Homo sapiens, UniProt P17947 1-270). To be noted: protein: recombinant; tags: N-terminal GST; dsDNA, one strand shown. In outline: as §1
The target in the next experiment is T10, FEV (Homo sapiens, UniProt Q99581 1-238).
T10 sequence: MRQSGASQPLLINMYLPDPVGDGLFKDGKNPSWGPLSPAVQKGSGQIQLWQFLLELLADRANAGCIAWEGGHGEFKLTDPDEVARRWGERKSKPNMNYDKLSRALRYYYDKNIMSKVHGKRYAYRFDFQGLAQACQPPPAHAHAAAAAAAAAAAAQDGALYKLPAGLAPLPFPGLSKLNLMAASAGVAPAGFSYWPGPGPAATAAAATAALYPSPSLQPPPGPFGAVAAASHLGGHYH
To be noted: protein: recombinant; tags: N-terminal GST; dsDNA, one strand shown. In outline:
as §1

ETV1, sequence (P50549 whole entry): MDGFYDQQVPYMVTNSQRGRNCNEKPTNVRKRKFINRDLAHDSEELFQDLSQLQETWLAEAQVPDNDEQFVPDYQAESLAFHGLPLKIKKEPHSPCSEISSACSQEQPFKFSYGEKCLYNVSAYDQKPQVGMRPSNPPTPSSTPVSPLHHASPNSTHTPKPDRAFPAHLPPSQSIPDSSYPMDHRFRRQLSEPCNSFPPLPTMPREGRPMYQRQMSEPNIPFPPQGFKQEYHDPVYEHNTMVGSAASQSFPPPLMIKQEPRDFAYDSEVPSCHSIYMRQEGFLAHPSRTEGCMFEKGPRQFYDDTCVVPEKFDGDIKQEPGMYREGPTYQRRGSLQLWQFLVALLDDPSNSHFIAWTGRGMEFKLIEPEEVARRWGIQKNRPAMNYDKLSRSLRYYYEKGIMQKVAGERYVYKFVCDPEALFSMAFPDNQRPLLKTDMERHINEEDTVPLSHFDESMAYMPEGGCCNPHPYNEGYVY
ELF4, sequence (Q99607 whole entry): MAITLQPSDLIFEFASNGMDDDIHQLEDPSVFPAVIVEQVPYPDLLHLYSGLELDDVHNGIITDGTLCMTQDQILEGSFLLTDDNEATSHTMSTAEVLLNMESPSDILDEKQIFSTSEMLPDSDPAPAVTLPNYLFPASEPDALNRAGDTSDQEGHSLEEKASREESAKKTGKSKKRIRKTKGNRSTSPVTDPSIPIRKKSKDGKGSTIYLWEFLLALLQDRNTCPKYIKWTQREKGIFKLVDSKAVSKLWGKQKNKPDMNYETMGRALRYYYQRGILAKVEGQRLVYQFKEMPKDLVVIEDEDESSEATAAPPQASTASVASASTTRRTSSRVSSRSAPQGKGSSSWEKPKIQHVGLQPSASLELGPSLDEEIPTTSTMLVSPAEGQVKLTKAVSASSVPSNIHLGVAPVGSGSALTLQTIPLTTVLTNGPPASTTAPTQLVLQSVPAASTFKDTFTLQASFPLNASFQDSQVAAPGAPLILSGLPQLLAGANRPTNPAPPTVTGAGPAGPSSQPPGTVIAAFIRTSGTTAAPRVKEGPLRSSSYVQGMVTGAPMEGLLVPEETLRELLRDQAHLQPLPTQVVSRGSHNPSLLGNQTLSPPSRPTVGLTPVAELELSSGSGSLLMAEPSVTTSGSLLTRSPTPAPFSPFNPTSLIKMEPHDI

On to ATCAGC, for which the binding signal with FLI1 is 1.03 fold enrichment (6-mer frequency, TF over GST control); in the experiment with ELK1 it was 1.08 fold enrichment (6-mer frequency, TF over GST control); in the experiment with ELF1, 1.01 fold enrichment (6-mer frequency, TF over GST control); in the experiment with EHF, 1.02 fold enrichment (6-mer frequency, TF over GST control); with SPIB, 1.02 fold enrichment (6-mer frequency, TF over GST control); in the experiment with ELK3, 1.03 fold enrichment (6-mer frequency, TF over GST control). The binding signal with ETV5 was 1.01 fold enrichment (6-mer frequency, TF over GST control); with HSF1, 1.01 fold enrichment (6-mer frequency, TF over GST control); in the experiment with SPIC, 1 fold enrichment (6-mer frequency, TF over GST control); in the experiment with ELF4, 1.02 fold enrichment (6-mer frequency, TF over GST control); with ELK4, 1.14 fold enrichment (6-mer frequency, TF over GST control); with ELF3, 1.13 fold enrichment (6-mer frequency, TF over GST control). Moreover, the binding signal was 1.31 fold enrichment (6-mer frequency, TF over GST control) in the experiment with CRX and 1.01 fold enrichment (6-mer frequency, TF over GST control) in the experiment with ETV1.

Take CGCTCG: the binding signal with FLI1 is 1.17 fold enrichment (6-mer frequency, TF over GST control); with ELK1 it was 1.08 fold enrichment (6-mer frequency, TF over GST control); with GABPA, 1.11 fold enrichment (6-mer frequency, TF over GST control); with ERG, 1.05 fold enrichment (6-mer frequency, TF over GST control); in the experiment with ELF1 it was 1.19 fold enrichment (6-mer frequency, TF over GST control); with EHF, 1.04 fold enrichment (6-mer frequency, TF over GST control). Further, the binding signal is 1.08 fold enrichment (6-mer frequency, TF over GST control) with SPI1; 1.12 fold enrichment (6-mer frequency, TF over GST control) with SPIB; 1.11 fold enrichment (6-mer frequency, TF over GST control) with ELK3; 1.08 fold enrichment (6-mer frequency, TF over GST control) with FEV; 1.05 fold enrichment (6-mer frequency, TF over GST control) in the experiment with ETV5; 1.16 fold enrichment (6-mer frequency, TF over GST control) with HSF1. The binding signal with SPIC was 1.24 fold enrichment (6-mer frequency, TF over GST control); with ELF4 it was 1.17 fold enrichment (6-mer frequency, TF over GST control); in the experiment with ELK4, 1.13 fold enrichment (6-mer frequency, TF over GST control); with ELF3, 1.35 fold enrichment (6-mer frequency, TF over GST control); with ETV1, 1.09 fold enrichment (6-mer frequency, TF over GST control).
